Reference: the supplement of paper PMC4466140

target: ScBbc1; assay: SPOT peptide array binding signal intensity (averaged, normalized) (arbitrary units (background-subtracted, floor 0; scale differs between SH3 domains)); higher = stronger binding of the SH3 domain to the peptide
Outline: (§1)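 Four yeast species supplied the SH3 domains, which were expressed as GST fusions in E. coli BL21(DE3) and purified on glutathione Sepharose. Incubation with cellulose membranes carrying synthetic 15-mer peptides, cysteines exchanged for serines, ran overnight at 4°C at 10 μg/ml in TBS-based blocking buffer. Binding signal is reported as normalized, background-subtracted spot intensity averaged over replicates, in arbitrary units not shared between domains.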

Row | Binder | SPOT peptide array binding signal intensity
1 | GPPPPLPPPLFPSSS | ≤ 0

target: ScBem1-D1; assay: as above
Outline: as §1

Row | Binder | SPOT peptide array binding signal intensity
2 | GPPPPLPPPLFPSSS | ≤ 0

target: ScBzz1-D1; assay: as above
Outline: as §1

Row | Binder | SPOT peptide array binding signal intensity
3 | GPPPPLPPPLFPSSS | 1.5

target: ScBzz1-D2; assay: as above
Outline: as §1

Row | Binder | SPOT peptide array binding signal intensity
4 | GPPPPLPPPLFPSSS | ≤ 0

target: ScCyk3; assay: as above
Outline: as §1

Row | Binder | SPOT peptide array binding signal intensity
5 | GPPPPLPPPLFPSSS | ≤ 0

target: ScFus1; assay: as above
Outline: as §1

Row | Binder | SPOT peptide array binding signal intensity
6 | GPPPPLPPPLFPSSS | ≤ 0

target: ScHof1; assay: as above
Outline: as §1

Row | Binder | SPOT peptide array binding signal intensity
7 | GPPPPLPPPLFPSSS | 1900

target: ScHse1; assay: as above
Outline: as §1

Row | Binder | SPOT peptide array binding signal intensity
8 | GPPPPLPPPLFPSSS | ≤ 0

target: ScLsb1; assay: as above
Outline: as §1

Row | Binder | SPOT peptide array binding signal intensity
9 | GPPPPLPPPLFPSSS | 288

target: ScLsb2; assay: as above
Outline: as §1

Row | Binder | SPOT peptide array binding signal intensity
10 | GPPPPLPPPLFPSSS | 12

target: ScLsb3; assay: as above
Outline: as §1

Row | Binder | SPOT peptide array binding signal intensity
11 | GPPPPLPPPLFPSSS | 110

target: ScLsb4; assay: as above
Outline: as §1

Row | Binder | SPOT peptide array binding signal intensity
12 | GPPPPLPPPLFPSSS | 20

target: ScMyo3; assay: as above
Outline: as §1

Row | Binder | SPOT peptide array binding signal intensity
13 | GPPPPLPPPLFPSSS | 1490

target: ScMyo5; assay: as above
Outline: as §1

Row | Binder | SPOT peptide array binding signal intensity
14 | GPPPPLPPPLFPSSS | 901

target: ScNbp2; assay: as above
Outline: as §1

Row | Binder | SPOT peptide array binding signal intensity
15 | GPPPPLPPPLFPSSS | ≤ 0

target: ScPex13; assay: as above
Outline: as §1

Row | Binder | SPOT peptide array binding signal intensity
16 | GPPPPLPPPLFPSSS | 4060

target: ScRvs167; assay: as above
Outline: as §1

Row | Binder | SPOT peptide array binding signal intensity
17 | GPPPPLPPPLFPSSS | 32.5

target: ScSho1; assay: as above
Outline: as §1

Row | Binder | SPOT peptide array binding signal intensity
18 | GPPPPLPPPLFPSSS | ≤ 0

target: ScSla1-D1-D2; assay: as above
Outline: as §1

Row | Binder | SPOT peptide array binding signal intensity
19 | GPPPPLPPPLFPSSS | ≤ 0

target: ScSla1-D3; assay: as above
Outline: as §1

Row | Binder | SPOT peptide array binding signal intensity
20 | GPPPPLPPPLFPSSS | ≤ 0

target: SpAbp1-D1; assay: as above
Outline: as §1

Row | Binder | SPOT peptide array binding signal intensity
21 | GPPPPLPPPLFPSSS | ≤ 0

target: SpBbc1; assay: as above
Outline: as §1

Row | Binder | SPOT peptide array binding signal intensity
22 | GPPPPLPPPLFPSSS | ≤ 0

target: SpBzz1-D1; assay: as above
Outline: as §1

Row | Binder | SPOT peptide array binding signal intensity
23 | GPPPPLPPPLFPSSS | 683

target: SpBzz1-D2; assay: as above
Outline: as §1

Row | Binder | SPOT peptide array binding signal intensity
24 | GPPPPLPPPLFPSSS | 4.25

target: SpCyk3; assay: as above
Outline: as §1

Row | Binder | SPOT peptide array binding signal intensity
25 | GPPPPLPPPLFPSSS | ≤ 0

target: SpHof1; assay: as above
Outline: as §1

Row | Binder | SPOT peptide array binding signal intensity
26 | GPPPPLPPPLFPSSS | ≤ 0

target: SpHof1-2; assay: as above
Outline: as §1

Row | Binder | SPOT peptide array binding signal intensity
27 | GPPPPLPPPLFPSSS | ≤ 0

target: SpHof1-3; assay: as above
Outline: as §1

Row | Binder | SPOT peptide array binding signal intensity
28 | GPPPPLPPPLFPSSS | ≤ 0

target: SpHse1; assay: as above
Outline: as §1

Row | Binder | SPOT peptide array binding signal intensity
29 | GPPPPLPPPLFPSSS | 40.8

target: SpLsb1; assay: as above
Outline: as §1

Row | Binder | SPOT peptide array binding signal intensity
30 | GPPPPLPPPLFPSSS | 184

target: SpLsb4; assay: as above
Outline: as §1

Row | Binder | SPOT peptide array binding signal intensity
31 | GPPPPLPPPLFPSSS | 225

target: SpMyo1; assay: as above
Outline: as §1

Row | Binder | SPOT peptide array binding signal intensity
32 | GPPPPLPPPLFPSSS | 1290

target: SpNbp2; assay: as above
Outline: as §1

Row | Binder | SPOT peptide array binding signal intensity
33 | GPPPPLPPPLFPSSS | ≤ 0

target: SpPex13; assay: as above
Outline: as §1

Row | Binder | SPOT peptide array binding signal intensity
34 | GPPPPLPPPLFPSSS | ≤ 0

target: SpRvs167; assay: as above
Outline: as §1

Row | Binder | SPOT peptide array binding signal intensity
35 | GPPPPLPPPLFPSSS | 1430

target: SpSla1-D1-D2; assay: as above
Outline: as §1

Row | Binder | SPOT peptide array binding signal intensity
36 | GPPPPLPPPLFPSSS | ≤ 0

target: SpSla1-D3; assay: as above
Outline: as §1

Row | Binder | SPOT peptide array binding signal intensity
37 | GPPPPLPPPLFPSSS | ≤ 0
